Measurements: PubChem BioAssay (NCI)
About 79,000 compounds went through this panel and 15% of them were active in at least one assay; those are over-represented in the sample as a whole. Values without a mark were called inactive. Activity calls are given as the source filed them. Cut-off read from the data, not from the text of the source: active = growth inhibition above about 70%; inactive = the rest.

How the values were obtained:
[1] = NCI Yeast Anticancer Drug Screen. Data for the rad50 strain (AID 155);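 note: 0% = growth of vehicle-only cultures of the same strain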; conditions: S. cerevisiae rad50 strain growth inhibition, active compounds read high
Outline: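 Relative growth inhibition (compound vs vehicle) was measured in yeast with a defined repair-gene alteration.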

[2] = NCI Yeast Anticancer Drug Screen. Data for the mec2-1 strain (AID 157); conditions: S. cerevisiae mec2-1 strain, active compounds read high
Outline: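 Compounds were applied to mec2-1 yeast cells. Their growth was then compared with that of vehicle-treated cultures to give growth inhibition.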

[3] = NCI Yeast Anticancer Drug Screen. Data for the sgs1 mgt1 strain (AID 161);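 note: 0% = growth of cultures given vehicle only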; conditions: S. cerevisiae sgs1 mgt1 strain, active compounds read high
Outline: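 Compounds are added to genetically altered yeast, and growth is compared with cultures given vehicle alone to give percent inhibition.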

[4] = NCI Yeast Anticancer Drug Screen. Data for the cln2 rad14 strain (AID 165);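 note: 0% = growth equal to vehicle treated cultures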; conditions: S. cerevisiae cln2 rad14 strain, active compounds read high
Outline: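 Strain: cln2 rad14 yeast, altered in cell cycle control and DNA damage repair. Read-out: growth inhibition vs vehicle.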

[5] = NCI Yeast Anticancer Drug Screen. Data for the bub3 strain (AID 167); conditions: S. cerevisiae bub3 mutant strain, active compounds read high
Outline: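 Screening used yeast with an engineered genetic alteration affecting cell cycle control. Compound-exposed cultures were compared with vehicle cultures, and reduced growth was taken as inhibition.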

[6] = NCI Yeast Anticancer Drug Screen. Data for the mlh1 rad18 strain (AID 175); conditions: S. cerevisiae mlh1 rad18 strain growth inhibition, active compounds read high
Outline: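 A repair-deficient yeast strain is exposed to test compound, and growth is scored relative to vehicle-treated controls.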

[7] = at 5.0 µM (retest, dose inferred, filed as 0.5)
[8] = at 50.0 µM (retest, dose inferred, filed as 5.0)

| Compound | growth inhibition [1, 7] | growth inhibition [1, 8] | growth inhibition ([1]; at 50.0 µM) | growth inhibition [2, 7] | growth inhibition [2, 8] | growth inhibition ([2]; at 50.0 µM) | growth inhibition [3, 7] | growth inhibition [3, 8] | growth inhibition ([3]; at 50.0 µM) | growth inhibition [4, 7] | growth inhibition [4, 8] | growth inhibition ([4]; at 50.0 µM) | growth inhibition [5, 7] | growth inhibition [5, 8] | growth inhibition ([5]; at 50.0 µM) | growth inhibition [6, 7] | growth inhibition [6, 8] | growth inhibition ([6]; at 50.0 µM) |
| --- | --- | --- | --- | --- | --- | --- | --- | --- | --- | --- | --- | --- | --- | --- | --- | --- | --- | --- |
| Cc1ccc(O)c(C(c2cc(C)ccc2O)c2cc([N+](=O)[O-])ccc2O)c1 | 23% | 97% (active) | 90.9% (active) | 7% | 99% (active) | 93.1% (active) | 17% | 99% (active) | 40.5% | 17% | 99% (active) | 90.8% (active) | 5% | 99% (active) | 91.8% (active) | 24% | 97% (active) | 91.3% (active) |
| S=C(Nc1ccc(Cl)c(Cl)c1)N1c2ccccc2-n2cccc2C1c1cccnc1 (stereo not given) | 49% | 99% (active) | 80.8% (active) | 46% | 99% (active) | 84.5% (active) | 59% | 94% (active) | 85% (active) | 91% (active) | 94% (active) | 84.7% (active) | 72% (active) | 89% (active) | 84% (active) | 45% | 100% (active) | 87.8% (active) |
| COC12C=CC(CC1)c1c2c(O)c2ncccc2c1O (stereo not given) | -4% | 67% | 78.6% (active) | -3% | 40% | 34.9% | -5% | 47% | 72.5% (active) | -4% | 23% | 21.9% | 3% | 77% (active) | 90.3% (active) | -6% | 52% | 48.3% |
| O=C(CC(O)(c1ccccc1)c1ccc(Cl)cc1)NC(=O)c1ccccc1O (stereo not given) | 45% | 93% (active) | 85% (active) | 40% | 98% (active) | 89% (active) | 48% | 97% (active) | 91.6% (active) | 42% | 99% (active) | 89% (active) | 50% | 99% (active) | 86.8% (active) | 53% | 97% (active) | 86.8% (active) |
| OCC(c1ccccc1)[P+](c1ccccc1)(c1ccccc1)c1ccccc1 (stereo not given) | 2% | 34% | 79.2% (active) | -8% | 45% | 49.9% | -9% | 0% | 74.3% (active) | -42% | -1% | 31.9% | 0% | 13% | 26.3% | -14% | 5% | 59.6% |
| O=C(O)c1cccc(S(=O)(=O)NN2C(=O)CSC2c2c(O)ccc3ccccc23)c1 (stereo not given) | -11% | 50% | 61.9% | 0% | 50% | 61% | 2% | 80% (active) | 91.7% (active) | -4% | 57% | 36.9% | 6% | 86% (active) | 83.5% (active) | -15% | 82% (active) | 95.2% (active) |
| C#CCn1cnc2c(N)ncnc21 | -1% | -11% | 6.75% | 3% | -8% | 15.8% | 5% | -13% | 28.4% | 3% | -6% | 84.2% (active) | -4% | -16% | -6.65% | 2% | -14% | 7.3% |
| CN(C)CC1CCC/C(=C\c2ccc(Cl)c(Cl)c2)C1=O (stereo not given) | 19% | 98% (active) | 69.3% | 9% | 98% (active) | 81.8% (active) | -1% | 97% (active) | 86.5% (active) | 7% | 97% (active) | 86.5% (active) | -22% | 98% (active) | 86% (active) | 6% | 97% (active) | 89.3% (active) |
| COc1cc(CNC(=O)CCCCCCCCCCSC#N)ccc1O | 6% | 59% | 82.1% (active) | 5% | 43% | 85.2% (active) | 7% | 77% (active) | 83.6% (active) | 1% | 76% (active) | 81% (active) | 0% | 82% (active) | 86.7% (active) | 20% | 73% (active) | 81.2% (active) |
| CC12C(=O)OC(=O)C1C1c3ccccc3C2c2ccccc21 (stereo not given) | 71% (active) | 99% (active) | 89.7% (active) | 82% (active) | 99% (active) | 89.5% (active) | 26% | 90% (active) | 89.3% (active) | 51% | 95% (active) | 86.8% (active) | 54% | 90% (active) | 89.5% (active) | 76% (active) | 99% (active) | 88% (active) |
